Measured values published in PubChem BioAssay AID686971 (National Center for Advancing Translational Sciences (NCATS), 2013).
Hit rate of the full screen: of about 360,000 compounds, about 7,500 (2.1%) were called active. Another 8% or so got no clear call; they are omitted. Only a selection was taken, and actives are over-represented in it overall. Unmarked numbers belong to inactive results. The call rests on the fitted dose curve; in most records, active means well fitted cell-killing curve with a large enough effect; inconclusive means small, poorly fitted or top-dose-only effect, or effect the other way, or another doubt; inactive means no such curve, though single readings can be large or run the other way.

assay: qHTS for induction of synthetic lethality in tumor cells producing 2HG: qHTS for the HT-1080-IDH1KD cell line; conditions: HT-1080 IDH1 knockdown viability, ATP luminescence, 48 h; series mostly up to 46.1 µM; activity, negative = toxicity: at the top concentration
Source text: Unbiased genomic sequencing for 22 glioma genomes found recurrent mutation of IDH1 on chromosome 2q33, a gene encoding the cytosolic isoform of IIDH1 associated with the tri-carboxylic acid cycle (TCA) that catalyzes the oxidative decarboxylation of isocitrate, yielding alpha-ketoglutarate and CO2 via NADP+ to NADPH conversion. Subsequent studies confirmed the recurrent IDH mutations in up to 70% of secondary gliomas and in 10% of AML cases. In addition, the somatic mutation of cancer-associated IDH1 is a point mutation resulting in various amino-acid substituents at Arginine132 (IDH1 R132), a key residue found in the enzyme's active site that when mutated, results in the loss-of-function in metabolizing isocitrate but confers a gain-of-function to produce the oncometabolite 2-hydroxyglutarate (2HG). This in effect defines IDH1 as an oncogene and provides an extraordinary opportunity to discover chemical probes against mutant IDH1 that may translate into much needed new therapies for glioma and AML patients.
This assay aims to perform a synthetic-lethal screen for chemical probes specific for 2HG-producing tumor cells using matched paired cell lines (1) HT-1080-NT fibrosarcoma cell line that overproduces 2HG and (2) HT-1080-IDH1KD cell line which has IDH1 expression knocked-down. Desirable compounds are toxic to the NT fibrosarcoma cell line but not to the IDH1KD cell line. The data in this AID corresponds to the results of the qHTS against the HT-1080 IDH1KD cell line.
[1] Dang L, Jin S, Su SM. IDH mutations in glioma and acute myeloid leukemia. Trends of Mol Med. 2010; 16(9): 387-97.
[2] Dang L et al. Cancer-associated IDH1 mutations produce 2-hydroxyglutarate. Nature. 2010; 465(7300):966.
Molecular Libraries Probe Production Centers Network [MLPCN]
NIH Chemical Genomics Center [NCGC]
Assay Submitter (PI): Lenny Dang Ph.D., Agios Pharmaceuticals
Suspensions of trypsinized HT-1080-IDH1KD cells were dispensed into white, tissue culture-treated, solid 1536-well plates at 5uL/well (750 cells/well final concentration) in RPMI medium supplemented with 5% FBS. Plates were incubated at 37 degrees C for 2 hours, after which 23 nL of compounds or DMSO were delivered to each well using a pin tool. Plates were then incubated at 37 degrees C for an additional 48 hours. CellTiter-Glo viability reagent (Promega) was dispensed into wells (2.5uL/well) and incubated at room temperature for 10 minutes. The plates were measured on a PerkinElmer ViewLux plate reader for luminescent signal (clear filter, 1 sec exp.). DMSO-treated control wells and media-only (no cells) control wells were used to normalize %Activity of identified toxic compounds; DMSO-treated wells corresponded to 0%Activity (100% viability), while media-only controls were used to normalize 100%Activity (0% viability). To minimize variability between cell lines, both HT-1080-NT and HT-1080-IDH1KD lines were dispensed and treated with identical compound series in single batches.
Concentration-response curves were fitted to the signals arising from the resulting luminescence. The concentration-effect curves were then classified based on curve quality (r2), response magnitude and degree of measured activity, and compounds were subsequently categorized based on their curve class.
Potency means the concentration at half of the fitted maximal effect.

**Q.** With `Cc1ncoc1C(=O)NCC1=C(c2cccc3ccccc23)C[C@@H]2CC[C@H]1N2Cc1ccco1` as the molecule, how does the “activity, negative = toxicity” value read?
**A.** 3.31%

**Q.** With `C=C(C)C1(CCCC)C(=O)NC(=S)NC1=O` as the molecule, how does the “activity, negative = toxicity” value read?
**A.** 22.4%

**Q.** For `CN1CCc2cc3c(cc2[C@H]1[C@@H]1OC(=O)c2c1ccc1c2OCO1)OCO3`, which “activity, negative = toxicity” value is on record?
**A.** 3.58%

**Q.** With `CC1=CC(=Cc2sc3ccccc3[n+]2C)C=C(C)O1` as the molecule, how does the Potency read?
**A.** 10.3 µM (active)

**Q.** With `C[C@H]1CN([C@@H](C)CO)C(=O)CCCn2nncc2CO[C@H]1CN(C)C(=O)Oc1ccccc1` as the molecule, how does the “activity, negative = toxicity” value read?
**A.** -2.35%

**Q.** Which “activity, negative = toxicity” value does the source give for `S=C(NCCc1ccccc1)N1Cc2cc(N3CCOCC3)ccc2-n2nncc2C1` here?
**A.** -18.7%

**Q.** For `CCOC(=O)C1(c2ccccc2)CCN(CC(O)c2ccc(NC(C)=O)cc2)CC1` (stereo not given), which “activity, negative = toxicity” value is on record?
**A.** -4.56%

**Q.** For `Cc1ccc(OC(=O)N(C)C[C@@H]2OCc3cnnn3CCCC(=O)N([C@H](C)CO)C[C@@H]2C)cc1`, which “activity, negative = toxicity” value is on record?
**A.** 0.516%

**Q.** With `O=C1NC(=O)N(Cc2ccco2)C(=O)/C1=C\c1ccc(-c2ccc(F)cc2)o1` as the molecule, how does the Potency read?
**A.** 18.4 µM (active)

**Q.** With `COC(=O)C1=C(c2ccc(OCc3ccccc3)cc2)C[C@@H]2CC[C@H]1N2C(=O)NCc1cccc(F)c1` as the molecule, how does the “activity, negative = toxicity” value read?
**A.** -15%

**Q.** For `COc1cc(C(=O)N2Cc3ccc(Br)cc3-n3nncc3C2)cc(OC)c1OC`, which “activity, negative = toxicity” value is on record?
**A.** 18.9%

**Q.** Which Potency does the source give for `CC(=NCc1ccc2c(c1)OCO2)c1c(O)[nH]c(=O)[nH]c1=O` here?
**A.** 20.6 µM (active)

**Q.** For `COC(=O)C1=C(c2ccc(OCc3ccccc3)cc2)C[C@@H]2CC[C@H]1N2C(=O)NCc1ccc(Cl)cc1`, which “activity, negative = toxicity” value is on record?
**A.** 2.58%

**Q.** Which “activity, negative = toxicity” value does the source give for `O=C(NC1CCCCC1)N1Cc2cc(N3CCCCC3)ccc2-n2nncc2C1` here?
**A.** 13.2%

**Q.** Which “activity, negative = toxicity” value does the source give for `O=c1c2ccccc2[nH]c(=S)n1-c1cccc(Cl)c1` here?
**A.** -12.2%

**Q.** With `O=C1C2CCN(CC2)C1(CO)CO` as the molecule, how does the “activity, negative = toxicity” value read?
**A.** 9.29%

**Q.** Which Potency does the source give for `COc1cc(Cn2c(N)c(C(=O)NCc3ccco3)c3nc4ccccc4nc32)cc(OC)c1OC` here?
**A.** 8.91 µM (active)

**Q.** With `CC(CC(C#N)(c1ccccc1)c1ccccc1)N1CCCCC1` (stereo not given) as the molecule, how does the “activity, negative = toxicity” value read?
**A.** 7.07%

**Q.** With `Cc1ccc(-n2c(O)c(C=NCC3CCCO3)c(=O)[nH]c2=O)c(C)c1` (stereo not given) as the molecule, how does the “activity, negative = toxicity” value read?
**A.** 5.18%

**Q.** Which “activity, negative = toxicity” value does the source give for `CCOC(=O)CC(SP1(=S)OCC2(CCCCO2)C(C2CCCCO2)O1)C(=O)OCC` (stereo not given) here?
**A.** 6.11%

**Q.** With `CC1CNCCN1c1ccc(Cl)cc1` (stereo not given) as the molecule, how does the “activity, negative = toxicity” value read?
**A.** 1.1%

**Q.** Which “activity, negative = toxicity” value does the source give for `CNC(=O)Nc1ccc(C(O)(C(=O)OC)C(F)(F)F)cc1` (stereo not given) here?
**A.** 3.8%

**Q.** Which “activity, negative = toxicity” value does the source give for `c1cc2c(cc1CCNC1CCCCCC1)OCO2` here?
**A.** 5.41%

**Q.** With `CC(=O)Nc1ccccc1C(=O)OCC(=O)c1cccc2ccccc12` as the molecule, how does the “activity, negative = toxicity” value read?
**A.** 4.55%

**Q.** Which “activity, negative = toxicity” value does the source give for `COc1ccc2c(c1)NP(=S)(c1ccccc1)N2` (stereo not given) here?
**A.** 17.6%

**Q.** Which “activity, negative = toxicity” value does the source give for `Cc1cc(C)c2c(c1)NP(=S)(c1ccccc1)N2` (stereo not given) here?
**A.** -13.9%

**Q.** Which Potency does the source give for `CCOc1ccc(-c2cc(C)[n+](CCN(CC)CC)c(-c3ccc(OCC)cc3)c2)cc1` here?
**A.** 5.17 µM (active)

**Q.** Which “activity, negative = toxicity” value does the source give for `O=P(OC1=CCCCC1)(c1ccccc1)c1ccccc1` here?
**A.** -14.1%

**Q.** For `CCN1C(=O)C(=Cc2c(C)n(CC(=O)NCC3CCCO3)c3ccccc23)C(=O)N(CC)C1=S` (stereo not given), which “activity, negative = toxicity” value is on record?
**A.** -8.26%

**Q.** With `COc1ccc2c3c1O[C@H]1C[C@@H](O)C=C[C@@]31CCN(C)C2` as the molecule, how does the Potency read?
**A.** 5.8 µM (active)

**Q.** Which “activity, negative = toxicity” value does the source give for `COC(=O)C1=C(c2ccc(C(C)=O)cc2)C[C@@H]2CC[C@H]1N2C(=O)NCCNC(C)=O` here?
**A.** 7.51%

**Q.** Which “activity, negative = toxicity” value does the source give for `Cc1ccc(C2CN(C)CC2C(=O)c2ccc(F)cc2)cc1` (stereo not given) here?
**A.** -14.3%

**Q.** Which “activity, negative = toxicity” value does the source give for `CCC1(CC(C)c2ccccc2)C(=O)NC(=O)NC1=O` (stereo not given) here?
**A.** 5%

**Q.** With `Fc1ccc(N2CCN(Cc3ccc4c(c3)OCO4)CC2)cc1` as the molecule, how does the “activity, negative = toxicity” value read?
**A.** -4.13%

**Q.** With `COc1cccc(C(c2nnnn2-c2ccc3c(c2)OCCO3)N2CCC3(CC2)C(=O)NCN3c2ccccc2)c1OC` (stereo not given) as the molecule, how does the Potency read?
**A.** 16.4 µM (active)

**Q.** For `O=C(NC(=S)N1C[C@H]2C[C@H](C1)c1cccc(=O)n1C2)c1ccc(F)cc1`, which “activity, negative = toxicity” value is on record?
**A.** 3.21%

**Q.** With `COc1ccc(NC(=O)N2Cc3ccccc3-n3nncc3C2)cc1` as the molecule, how does the “activity, negative = toxicity” value read?
**A.** 14%

**Q.** With `C[C@]12CCC3C(CC[C@H]4[C@H](O)[C@H](O)CC[C@]34C)C1CCC2=O` (stereo not given in full) as the molecule, how does the “activity, negative = toxicity” value read?
**A.** 1.29%

**Q.** For `CSc1ccc(C(=O)C2CCCN(Cc3ccn[nH]3)C2)cc1` (stereo not given), which “activity, negative = toxicity” value is on record?
**A.** 13.8%

**Q.** Which “activity, negative = toxicity” value does the source give for `CC1([N+](=O)[O-])COP(=O)(Nc2ccc(F)cc2)OC1` (stereo not given) here?
**A.** 2.49%

**Q.** For `CN(C)CC1Oc2ccccc2OC1(O)c1ccccc1` (stereo not given), which Potency is on record?
**A.** 4.61 µM (active)

**Q.** With `CCC(=O)OC(Cc1ccccc1)(c1ccccc1)C(C)CN(C)C` (stereo not given) as the molecule, how does the “activity, negative = toxicity” value read?
**A.** -11.7%

**Q.** With `CC12CCC3C(CCC4CC(=O)CCC43C)C1CC(=NO)C2=O` (stereo not given) as the molecule, how does the “activity, negative = toxicity” value read?
**A.** -6.65%

**Q.** Which Potency does the source give for `CNC(=O)O/N=C(\N)Cc1csc2ccc(Cl)cc12` here?
**A.** 20.6 µM (active)

**Q.** With `COP(=O)(NS(=O)(=O)c1ccccc1)OC` as the molecule, how does the “activity, negative = toxicity” value read?
**A.** 9.88%

**Q.** Which “activity, negative = toxicity” value does the source give for `COC1=CC=C2[C@H]3Cc4ccc(OC)c5c4[C@@]2(CCN3C)C1O5` (stereo not given in full) here?
**A.** -7.32%

**Q.** For `c1ccc(C(CN2CCCCC2)c2ccccc2)cc1`, which “activity, negative = toxicity” value is on record?
**A.** 14.8%

**Q.** Which “activity, negative = toxicity” value does the source give for `COc1ccc(C(=O)CC2C(=O)N(C)C(=O)N(C)C2=O)cc1` here?
**A.** -2.16%

**Q.** With `CC(=O)Cc1ccc(OC(C)C)cc1` as the molecule, how does the “activity, negative = toxicity” value read?
**A.** 22.5%

**Q.** With `COc1ccc(N2C(=O)/C(=C/c3ccco3)C(=O)NC2=S)cc1` as the molecule, how does the “activity, negative = toxicity” value read?
**A.** 1.76%

**Q.** With `C[C@H]1CN([C@@H](C)CO)C(=O)CCCn2nncc2CO[C@H]1CN(C)C(=O)Oc1cccc2ccccc12` as the molecule, how does the “activity, negative = toxicity” value read?
**A.** 10.6%

**Q.** Which Potency does the source give for `CCNS(=O)(=O)c1ccc(NC(=O)Nc2cccc(C(F)(F)F)c2)cc1` here?
**A.** 11.2 µM (active)

**Q.** Which “activity, negative = toxicity” value does the source give for `CCN(CC)CCOC(=O)c1cc2cc(COC)ccc2o1` here?
**A.** 4.54%

**Q.** For `O=c1c2ccccc2nc(/C=C/c2ccc(F)cc2)n1-c1ccccc1O`, which Potency is on record?
**A.** 20.6 µM (active)

**Q.** Which “activity, negative = toxicity” value does the source give for `O=[N+]([O-])c1ccc(Cl)c(Cl)c1` here?
**A.** 24.3%
